Sampled rows, rich in hits. Any-hit rate of the full collection: about 4%.
Rv3671c protease: inhibits the M. tuberculosis serine protease Rv3671c; AID 2606; inhibition, % at 5.96 µM; 320,000 compounds, 0.048% hits; P9WHR9; in the data active means inhibition above about 38%;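 further: extracellular domain of Rv3671c used as enzyme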
Target sequence (P9WHR9 whole entry, looked up, the tested form may be a part): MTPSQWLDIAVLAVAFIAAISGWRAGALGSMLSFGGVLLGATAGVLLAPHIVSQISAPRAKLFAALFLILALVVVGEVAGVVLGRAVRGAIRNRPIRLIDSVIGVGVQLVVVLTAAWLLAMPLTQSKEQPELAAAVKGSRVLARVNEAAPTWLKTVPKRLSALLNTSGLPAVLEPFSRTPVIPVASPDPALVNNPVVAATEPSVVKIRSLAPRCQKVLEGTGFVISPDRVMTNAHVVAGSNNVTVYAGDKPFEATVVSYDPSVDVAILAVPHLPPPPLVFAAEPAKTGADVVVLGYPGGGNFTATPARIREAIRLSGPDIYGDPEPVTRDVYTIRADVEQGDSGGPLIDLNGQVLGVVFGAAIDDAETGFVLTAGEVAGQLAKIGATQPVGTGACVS
Mtb UGM inh: Mtb UDP-galactopyranose mutase inhibition; purified UGM, fluorescence polarization probe displacement; inhibition, % at 10 µM; 320,000 compounds, 0.06% hits; in the data active means inhibition above about 10%, passing the limit was not always enough
Mtb betalactam: beta-lactam sensitization of Mtb H37Rv; 330,000 compounds, 0.27% hits; inhibition, % at 25 µM; M. tuberculosis H37Rv growth with meropenem, percent inhibition; call rule not given here;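 further: growth measured after seven days incubation then overnight dye step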
GDH-TPI counter-1: counter-screen for M. tuberculosis FBA inhibitors: GDH-TPI coupled enzymes; 360,000 compounds, 1.2% hits; AID 588335; GDH-TPI coupled enzyme counterscreen, NADH absorbance; inhibition, % at 4.8 µM; in the data active means inhibition above about 30%
Mtb FBA inh: Mtb fructose-bisphosphate aldolase inhibition | P9WQA3 | purified M. tuberculosis FBA, fluorescence read-out | inhibition, % at 1 µM | 360,000 compounds, 2.3% hits | AID 588726
Target sequence (P9WQA3 whole entry, looked up): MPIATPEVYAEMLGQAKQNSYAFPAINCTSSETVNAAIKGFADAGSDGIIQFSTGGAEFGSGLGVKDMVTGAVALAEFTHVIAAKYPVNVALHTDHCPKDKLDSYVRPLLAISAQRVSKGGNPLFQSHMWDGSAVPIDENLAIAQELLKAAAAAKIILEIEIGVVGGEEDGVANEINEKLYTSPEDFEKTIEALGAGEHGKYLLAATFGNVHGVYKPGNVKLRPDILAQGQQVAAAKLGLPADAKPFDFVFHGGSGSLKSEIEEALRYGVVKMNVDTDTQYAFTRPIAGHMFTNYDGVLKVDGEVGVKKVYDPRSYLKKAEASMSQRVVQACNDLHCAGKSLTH
RecA splice inh: blocks M. tuberculosis RecA intein splicing. P9WHJ3. cell-free RecA intein splicing, fluorescence. inhibition, % (test concentration not listed). 290,000 compounds, 0.75% hits. AID 2221; in the data active means inhibition above about 30%
Mtb FBA confirm: Mtb FBA inhibition, confirmed; purified M. tuberculosis FBA, fluorescence read-out; inhibition, % at 1 µM; 5,600 compounds, 78% hits; shares compounds with Mtb FBA inh
GDH-TPI counter-2: inhibits GDH-TPI coupling enzymes, flagging Mtb FBA hits. GDH-TPI coupled enzyme counterscreen, fluorescence. AID 652141. shares compounds with Mtb FBA inh. 5,600 compounds, 81% hits. inhibition, % at 1 µM; in the data active means inhibition above about 10%
GDH-TPI DR: counter-screen for M. tuberculosis FBA inhibitors: GDH-TPI dose response | GDH-TPI coupled enzyme assay, fluorescence, artifact counterscreen | 170 compounds, 79% hits | shares compounds with Mtb FBA inh | IC50, µM | AID 652145; call rule not given here
Of the large screens only hits and unclear results are named; the others gave an inactive call (follow-up assays come after a bar, where shown). Unless noted, no stated cut-off is given here; in the data, active means inhibition above about 27%; inactive means the rest.

CCCc1cc(C(=O)OCC(=O)N2CCN(c3ccc(OC)cc3)CC2)sc1C	none (no result: RecA splice inh)
CCOc1ccc2c(c1)C(C)=CC(C)(C)N2C(=O)Nc1ccccc1	none
NC(=O)c1ccccc1N/C=C/C(=O)c1ccc(F)cc1	none (no result: Rv3671c protease, Mtb UGM inh, Mtb betalactam)
CCCc1cc(=O)oc2cc(OCc3nn[nH]n3)ccc12	Mtb FBA inh 34 | Mtb FBA confirm 57 | GDH-TPI counter-2 36
Cc1coc2c1c(C)cc1oc(=O)c(CC(=O)NCCCN3CCCC3=O)c(C)c12	Mtb FBA inh 66.1 | Mtb FBA confirm inactive | GDH-TPI counter-2 inactive | GDH-TPI DR 2.31
COc1ccc2oc(C(=O)OCC(=O)N3CC(C)OC(C)C3)c(C)c2c1 (configuration not stated)	Mtb betalactam inconclusive, Mtb FBA inh 36 | Mtb FBA confirm inactive | GDH-TPI counter-2 23
Cc1c(C(=O)OCC(=O)N2CC(C)CC(C)C2)oc2ccccc12 (configuration not stated)	none
CCCCc1cc(=O)oc2cc(C)cc(OCC(=O)NCCN3CCOCC3)c12	Mtb FBA inh 51.4 | Mtb FBA confirm active | GDH-TPI counter-2 170.0
Cc1nn(Cc2ccccc2)c(C)c1/C=N/NC(=O)c1ccncc1	none
COc1ccc(-c2cn3cccnc3n2)cc1NC(=O)c1cc(OC)c(OC)c(OC)c1	Mtb FBA inh 32.2 | Mtb FBA confirm active | GDH-TPI counter-2 active
CCn1c(COc2ccc(C(C)C)cc2)nnc1SCC(=O)Nc1nccs1	none
COC(=O)c1ccc2ccn(CC(=O)NC3CCCCC3)c2c1	Mtb FBA inh 71 | Mtb FBA confirm inactive | GDH-TPI counter-2 inactive
CCS(=O)(=O)Nc1ccc(C2=NN(S(C)(=O)=O)C(c3cccs3)C2)cc1 (configuration not stated)	Mtb FBA inh 93 | Mtb FBA confirm 57 | GDH-TPI counter-2 45
O=C(O)CN(c1ccccn1)S(=O)(=O)c1ccccc1	Mtb FBA inh 36.5 | Mtb FBA confirm 93.7 | GDH-TPI counter-2 87.4
O=C(Nc1cccc2ccccc12)N1CC=CCC1	Mtb FBA inh 40 | Mtb FBA confirm inactive | GDH-TPI counter-2 inactive
O=C(Nc1ccon1)c1cnc2sccn2c1=O	GDH-TPI counter-1 31, Mtb FBA inh 28 | Mtb FBA confirm inactive | GDH-TPI counter-2 inactive | GDH-TPI DR inactive
N#Cc1nc(COc2ccccc2)oc1N1CCOCC1	none
Cc1ccccc1-c1nc(C#N)c(N2CCC(C)CC2)o1	Mtb FBA inh 48 | Mtb FBA confirm 51 | GDH-TPI counter-2 46
COc1ccc2oc(C(=O)OCC(=O)N(C)C3CCCCC3)c(C)c2c1	Mtb FBA inh 38.5 | Mtb FBA confirm inactive | GDH-TPI counter-2 inactive
CN(C)c1c(-c2ccccc2)cc(-c2ccccc2)[nH]c1=O	none (no result: Rv3671c protease, Mtb UGM inh, Mtb betalactam)
O=C(O)c1cc(-c2cccs2)nc2ccc(Br)cc12	none
CC1=NN(C(N)=S)C(=O)C1N=Nc1ccc(F)cc1 (configuration not stated)	none (no result: Rv3671c protease, Mtb UGM inh, Mtb betalactam)
COc1cc2c(cc1OC)CC[N+](C)=C2	Mtb FBA inh 95 | Mtb FBA confirm 111 | GDH-TPI counter-2 76
COc1ccc(-c2cc(C(=O)NCC3CCCO3)c3cc(C(C)C)ccc3n2)cc1 (configuration not stated)	Mtb FBA inh 67 | Mtb FBA confirm inactive | GDH-TPI counter-2 inactive | GDH-TPI DR 1.6
Cc1ccc2[nH]c(=O)c(CN(CC3CCCO3)C(=S)Nc3ccccc3)cc2c1 (configuration not stated)	none
Cn1c(CN2CCOCC2)nnc1SCC(=O)Nc1cc(Cl)ccc1Cl	Mtb FBA inh 27.0 (no result: RecA splice inh) | Mtb FBA confirm inactive | GDH-TPI counter-2 inactive
Clc1ccccc1-c1nnc(-c2ccc3c(c2)OCO3)o1	Mtb FBA inh 33 | Mtb FBA confirm 93 | GDH-TPI counter-2 63
COc1ccc2cc(C(=O)C3CCCN(Cc4ccccn4)C3)ccc2c1 (configuration not stated)	Mtb FBA inh 41 | Mtb FBA confirm active | GDH-TPI counter-2 active
CSc1nncc(-c2ccc(F)c(F)c2)n1	none
C/C(=N\NC(=O)c1nnn(-c2nonc2N)c1COc1ccc(F)cc1)c1ccc(Cl)cc1	Mtb FBA inh 29 | Mtb FBA confirm active | GDH-TPI counter-2 active
Cc1ccc(S(=O)(=O)N(C)C)cc1[N+](=O)[O-]	none
O=C(N/N=C/c1ccncc1)/C(=C/c1ccccc1)NC(=O)c1ccccc1	none
CCCOC(=O)Nc1c(C)cccc1C(C)C	none
CCOC(=O)Nc1ccc2c3c(cccc13)-c1ccccc1-2	Mtb FBA inh 57.2 (no result: Rv3671c protease, Mtb UGM inh, Mtb betalactam, RecA splice inh) | Mtb FBA confirm 69.5 | GDH-TPI counter-2 61.1
O=C1Nc2ccc(S(=O)(=O)NCc3ccccn3)c3cccc1c23	Mtb FBA inh 76 (no result: Rv3671c protease, Mtb UGM inh, Mtb betalactam) | Mtb FBA confirm 67 | GDH-TPI counter-2 52
O=C1NC(c2ccc3ccccc3c2)Nc2ccccc21 (configuration not stated)	Mtb FBA inh 50 (no result: Rv3671c protease, Mtb UGM inh, Mtb betalactam, RecA splice inh) | Mtb FBA confirm 71 | GDH-TPI counter-2 87
CC1=C(C(=O)N(C)CCC#N)C2(CCCCC2)OC1=O	none (no result: RecA splice inh)
COC(=O)CN(c1ccccn1)S(=O)(=O)c1ccccc1	Mtb FBA inh 37.5 | Mtb FBA confirm 115.4 | GDH-TPI counter-2 100.4
Cc1ccc2nc3c(cc(C#N)c(=N)n3Cc3cccnc3)c(=O)n2c1	none (no result: GDH-TPI counter-1, Mtb FBA inh)
O=C(c1ccccc1)[C@H]1CC=CC[C@H]1C(=O)O	none
CC1(C)N=C(c2ccccc2)C(c2ccccc2)=N1	none (no result: Rv3671c protease, Mtb UGM inh, Mtb betalactam, RecA splice inh)
O=c1[nH]c(=S)n(C2CC2)c(O)c1/C=N/Nc1ccccc1	none (no result: Mtb UGM inh)
O=C(O)CNS(=O)(=O)c1ccc2c(c1)Cc1cc(S(=O)(=O)NCC(=O)O)ccc1-2	Mtb FBA inh 41 (no result: RecA splice inh) | Mtb FBA confirm inactive | GDH-TPI counter-2 inactive
COc1ccccc1NC(=O)COC(=O)CCc1ccc(S(=O)(=O)N2CCOCC2)cc1	Mtb FBA inh 31.0 (no result: RecA splice inh) | Mtb FBA confirm 161.9 | GDH-TPI counter-2 133.6
Cc1ccc2cc3cc(C(=O)NCc4ccco4)oc3nc2c1	GDH-TPI counter-1 34, Mtb FBA inh 46 | Mtb FBA confirm inactive | GDH-TPI counter-2 inactive
C=CCn1c(SCC(=O)Nc2nc(C)cs2)nnc1C(NC(=O)c1ccccc1)C(C)C (configuration not stated)	none
COc1cccc(/C=N/c2oc(-c3ccccc3)cc2C#N)c1O	Mtb FBA inh 54 | Mtb FBA confirm inactive | GDH-TPI counter-2 inactive
CCCc1cc(=O)oc2cc(C)cc(OCC(=O)O)c12	Mtb FBA inh 97 | Mtb FBA confirm 144 | GDH-TPI counter-2 109
N/C(=N\N=C\c1ccco1)SC1CC(=O)N(c2ccccc2)C1=O (configuration not stated)	none
O=C(CSc1ccccn1)NC1CCCc2c1cnn2-c1ccccc1F (configuration not stated)	none (no result: Rv3671c protease, Mtb UGM inh, Mtb betalactam, RecA splice inh)
CCSc1nc2sc3c(c2c2[n+]1CC(CBr)O2)CCCC3 (configuration not stated)	none
Cc1cccn2c(=O)c(C=NCCO)c(NCc3ccco3)nc12	Mtb FBA inh 39 | Mtb FBA confirm active | GDH-TPI counter-2 active
Cn1nc(-c2ccccc2)c(CO)c1Oc1cccc(C(F)(F)F)c1	none
